A selection: hits, their analogues and other compounds. The true share with any hit is near 6%.
D1 antagonist: Antagonist of Human D 1 Dopamine Receptor: qHTS | AID 504652, 2011 | D(1A) dopamine receptor (Homo sapiens), P21728 | HEK293 TREx D1 cells, calcium flux, dopamine EC80; hits give low values | actives 3.2% (n = 360,000) | activity change, negative = inhibition, % at 10 µM; in the data active means activity change below about -30%; further: on the % scale 0 is the no-effect control and ±100 the full control effect
Target sequence (P21728 whole entry, looked up): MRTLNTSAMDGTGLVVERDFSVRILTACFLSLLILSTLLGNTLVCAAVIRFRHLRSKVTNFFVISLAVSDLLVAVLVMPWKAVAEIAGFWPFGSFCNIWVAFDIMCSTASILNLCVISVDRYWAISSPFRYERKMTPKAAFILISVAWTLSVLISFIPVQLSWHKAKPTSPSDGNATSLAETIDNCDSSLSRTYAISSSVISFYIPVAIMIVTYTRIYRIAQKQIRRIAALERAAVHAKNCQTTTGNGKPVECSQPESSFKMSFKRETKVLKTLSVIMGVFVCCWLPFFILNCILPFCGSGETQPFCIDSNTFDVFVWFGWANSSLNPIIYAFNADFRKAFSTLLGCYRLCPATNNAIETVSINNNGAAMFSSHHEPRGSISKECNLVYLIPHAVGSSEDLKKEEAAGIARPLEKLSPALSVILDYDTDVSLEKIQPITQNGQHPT
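Allosteric or orthosteric antagonism assessed as attenuation of the calcium response to EC80 dopamine, added 180 s after compound, in induced HEK293 Trex D1 cells loaded with no-wash calcium dye.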
D1 ag: Allosteric Agonists of the Human D1 Dopamine Receptor: qHTS | HEK293 T-REx D1 cells, calcium flux, agonist mode | actives 1% (n = 360,000) | AID 504660, 2011 | activation, % at 2 µM | D(1A) dopamine receptor (Homo sapiens), P21728; in the data active means activation above about 30%; further: 0% is about no effect
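Inducible HEK293 T-REx D1 cells, force-coupled to calcium signalling, were plated at 4000 cells/well with tetracycline and held overnight at 30 C. After no-wash calcium dye loading, compound-evoked calcium rise over 180 s flagged agonists.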
DRD3 antagonist: qHTS of D3 Dopamine Receptor Antagonist: qHTS; D(3) dopamine receptor (Homo sapiens), P35462; D3R cells, DiscoveRx beta-arrestin luminescence, antagonist mode; hits give low values; max response, negative = inhibition, %; actives 2.5% (n = 360,000); in the data active means max response below about -50%; inconclusive means no clear call, values can overlap the other calls; further: on the % scale 0 is the no-effect control and ±100 the full control effect
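Cells expressing the human receptor were seeded at 1500 cells/well, incubated overnight at 37 degrees C in 5% CO2, then exposed to library compounds with dopamine controls for 90 minutes at 37 degrees C before luminescent detection.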
D3 ag: qHTS of D3 Dopamine Receptor Agonist: qHTS | D(3) dopamine receptor (Homo sapiens), P35462 | D3R DiscoveRx beta-arrestin cells, luminescence, 90 min | max activation, % | actives 0.58% (n = 410,000); in the data active means max activation above about 30%; further: 0% is about no effect
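Agonist mode: compounds and dopamine controls were applied to plated cells for 90 min at 37 degrees C after an overnight attachment at 1500 cells/well. Luminescent read-out followed 30 - 60 minutes at room temperature with DiscoveRx detection reagent.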
D1 potentiator: Potentiators of Human D1 Dopamine Receptor: qHTS | HEK293 TREx D1 cells, calcium flux, dopamine EC20 potentiation | actives 0.036% (n = 360,000) | AID 504651, 2011 | potentiation, % at 10 µM; in the data active means potentiation above about 30%; further: 0% is about no effect
Numbers without * were called inactive; ? = inconclusive; . = no result given.

SMILES	D1 antagonist	D1 ag	DRD3 antagonist	D3 ag	D1 potentiator
O=C(C1CCC1)N1CCN(c2cccc(C(F)(F)F)c2)CC1	-54*	5	7	-2	-7
Cc1cccc(C)c1Nc1nnc(SC/C(O)=C(\C#N)c2nc3ccccc3[nH]2)s1	-22	3	5	18	0
COc1ccc(NC(=O)Cn2nnc(C(=O)Nc3ccccc3C)c2N)cc1	-64*	1	-20	-5	-6
O=C(CSc1nnc(-c2ccc(F)cc2)o1)N1CCCc2ccccc21	6	0	.	3	-3
O=C(Cn1nc(-c2ccccc2)c2cnc3ccccc3c21)Nc1ccccc1	4	-2	.	1	0
O=C(c1ccc2c(c1)CCC2)N1CCN(Cc2ccccc2)CC1	.	.	-61*	-7	.
COc1ccc(S(=O)(=O)c2nnn(-c3cc(Cl)c(OC)cc3OC)c2C)cc1	7	61*	.	-11	-4
COc1cc(/C=C(\C#N)C(=O)c2c[nH]c3ccccc23)cc(OC)c1O	-4	45*	-13	6	-2
CCOc1ccc(C(=O)N(Cc2cc(OC)c(OC)c(OC)c2)c2ccccn2)cc1	-12	3	.	3	1
CCOc1ccccc1CNC(=O)c1cc(-c2ccc(OC)cc2)nc2ccc(C(C)C)cc12	16	-2	.	2	3
COc1ccc(S(=O)(=O)c2c(SC)nn(Cc3ccccc3C)c2NC(C)=O)cc1	-8	2	.	3	1
CC(C)(C)Cc1c(-c2cccc(Cl)c2)nc2ccc(Br)cn12	.	.	-109*	-16	.
COc1ccc(C(=O)NNC(=O)CN2CCC(n3nnc4cc(F)ccc43)CC2)cc1	-34*	1	-2	-9	3
OCCNCC(O)Cn1ccc2ccccc21 (stereo not drawn)	-18	0	-52*	-1	-3
COc1ccc(-c2nc(C(=O)O)cs2)cc1OC	-36*	8	0	-13	-7
Cc1ccccc1NC(=O)c1cccc(N2C(=O)C3C4CCC(C4)C3C2=O)c1 (stereo not drawn)	-21	3	13	-20	-3
CCOC(=O)C1=C(Cc2ccc(C)cc2)C(=O)c2ccccc2C1=O	6	11	.	.	-3
O=C(CSc1n[nH]c(-c2ccccc2)n1)NCCCc1ccccc1	5	0	.	1	-1
Cc1ccc(NC(=O)CCN2CCC(C)CC2)cc1	11	3	-62*	-22	1
CCOC(=O)CN1C(=O)S/C(=C/c2ccco2)C1=O	-12	2	4	4	-5
N#Cc1ccccc1OCCCN1CCC(Cc2ccccc2)CC1	-11	13	-109*	-4	-5
CCOC(=O)Cc1cc(-c2ccccc2)nc2ccc3ccccc3c12	-36*	10	27	5	-12
COc1ccc(-n2c(=O)c3c4c(sc3n(Cc3cc(=O)n5c(C)cccc5n3)c2=O)CCC4)c(OC)c1	11	5	.	0	0
CC1(c2ccc(OC(F)F)cc2)NC(=O)N(CC(=O)c2ccc3c(c2)OCO3)C1=O (stereo not drawn)	-43*	47*	-9	-3	0
O=C(CSC1=NC(=O)C(c2ccccc2)C(=O)N1)Nc1cccc(Cl)c1 (stereo not drawn)	-33*	1	-9	-3	-10
SMILES	D1 antagonist	D1 ag	DRD3 antagonist	D3 ag	D1 potentiator
O=C(CSCc1c(Cl)cccc1Cl)NCc1ccco1	-31*	0	-18	-15	-6
C=CCc1ccccc1OCCCCN1CCCC1	-10	-1	-83*	-12	-2
CC(C)Cn1c(CNC(=O)c2ccccc2)nc2ccccc21	5	3	-56*	11	-2
O=C(Nc1ccccc1Cl)Nc1ccccc1Cl	2	2	7	-3	0
COc1ccc(CCNCc2ccccc2N2CCCC2)cc1	10	1	5	-6	2
O=C(CCC(=O)NNC(=O)COc1ccc(Br)cc1)NCc1ccccc1	-34*	0	-3	-7	-1
O=C(c1ccc(Cl)cc1)N(c1ccccn1)C1CCCCC1	.	-2	-19	0	-5
O=C(Nc1ccc(Cl)cc1F)c1cc(S(=O)(=O)NCc2ccc3c(c2)OCO3)ccc1F	-4	-2	.	-5	-2
O=C(Oc1cc(=O)oc2c1c(=O)n1c3c(cccc23)CC1)c1ccc(F)cc1	-45*	-1	-3	-2	-3
COc1cc(C2C(C(=O)C(C)(C)C)=C(O)C(=O)N2Cc2ccccc2)ccc1O (stereo not drawn)	-11	2	4	1	7
CN1C(C(=O)Nc2ccc(C(=O)O)cc2)=C(O)c2ccccc2S1(=O)=O	-4	0	-11	60*	0
COC(=O)c1ccccc1NC(=O)Cn1ncc2c(C)n(Cc3ccc(F)cc3)c(C)c2c1=O	-71*	3	.	10	-3
Cc1ccccc1C(=O)NCC(=O)OC(C(=O)Nc1cc(C(F)(F)F)ccc1Cl)c1ccccc1 (stereo not drawn)	-8	13	.	.	-4
CCCN(CCC)C(=O)Cn1c(=O)n(Cc2ccc(C(=O)NCCc3ccc(Cl)cc3)cc2)c(=O)c2ccccc21	-8	3	.	1	-1
Cc1ccc(Cl)cc1N1CCN(C(=O)c2cc(S(=O)(=O)N3CCCCCC3)cn2C)CC1	12	2	.	-3	0
O=C1c2ccccc2NC(c2c(Cl)cccc2Cl)N1Cc1ccccc1 (stereo not drawn)	2	4	-25	-2	-3
COc1ccc(OC)c(NC(=O)c2cc3cc(C)ccc3n2C)c1	10	-2	.	20	1
COc1ccccc1N1CCN(S(=O)(=O)c2cn(C)c(=O)n(C)c2=O)CC1	-36*	0	-6	4	-13
COC(=O)c1c(-c2ccc(Cl)cc2)noc1N1CCN(c2cccc(C)c2C)CC1	-11	1	.	3	-1
Cn1cccc1C(=O)NC(=O)COC(=O)c1ccc(S(C)(=O)=O)cc1	.	.	32	-10	.
O=C(COc1cccc2c1CCN(Cc1ccccc1F)C2=O)N1CCCCC1	-10	3	4	2	1
COc1cc(C)nc(N(C)C(C)=O)n1	-34*	3	-9	3	4
CCc1ccc(NC(=O)Cn2c(=O)n(CCCCC(=O)NCCc3ccc(Cl)cc3)c(=O)c3ccccc32)cc1	1	2	.	-1	1
Clc1ccccc1Cn1nnc(-c2cccs2)n1	-16	20	-2	-22	-8
FC(F)(F)c1cccc(Cn2nnnc2-c2ccc(Cl)cc2)c1	-39*	21	-21	-1	-15

Source: PubChem
